Experiments:
Test in all cases: log2 ratio of Biotin-Ahx-Ub-VS probe labelling (fragment/DMSO); higher = less target engagement (more negative = stronger competition), active = hit call of the paper (q ≤ 0.05, log2 ratio ≤ -1)
Conditions in all cases: compound concentration: 200 uM; treatment time: 3 h
USP34 = USP34 (UniProt Q70CQ2)
Procedure, shortened: (§1)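 Labelling with Biotin-Ahx-Ub-VS (0.5 µM final, 1 h) followed a 3 h triplicate treatment of HEK293T lysate (495 µg per sample, Tris/CHAPS/IGEPAL buffer with protease inhibitors) with fragment at 200 µM or vehicle. Labelled DUBs were NeutrAvidin-enriched, digested with LysC and trypsin, and run by diaPASEF LC-MS/MS. The values, average log2 fragment/vehicle ratios by unpaired t-test, come from global-median-normalised Spectronaut label-free quantities. Proteins with ≥2 unique peptides were used.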

USP36 = molecular target: T1, USP36 (UniProt Q9P275)
T1 sequence (whole entry): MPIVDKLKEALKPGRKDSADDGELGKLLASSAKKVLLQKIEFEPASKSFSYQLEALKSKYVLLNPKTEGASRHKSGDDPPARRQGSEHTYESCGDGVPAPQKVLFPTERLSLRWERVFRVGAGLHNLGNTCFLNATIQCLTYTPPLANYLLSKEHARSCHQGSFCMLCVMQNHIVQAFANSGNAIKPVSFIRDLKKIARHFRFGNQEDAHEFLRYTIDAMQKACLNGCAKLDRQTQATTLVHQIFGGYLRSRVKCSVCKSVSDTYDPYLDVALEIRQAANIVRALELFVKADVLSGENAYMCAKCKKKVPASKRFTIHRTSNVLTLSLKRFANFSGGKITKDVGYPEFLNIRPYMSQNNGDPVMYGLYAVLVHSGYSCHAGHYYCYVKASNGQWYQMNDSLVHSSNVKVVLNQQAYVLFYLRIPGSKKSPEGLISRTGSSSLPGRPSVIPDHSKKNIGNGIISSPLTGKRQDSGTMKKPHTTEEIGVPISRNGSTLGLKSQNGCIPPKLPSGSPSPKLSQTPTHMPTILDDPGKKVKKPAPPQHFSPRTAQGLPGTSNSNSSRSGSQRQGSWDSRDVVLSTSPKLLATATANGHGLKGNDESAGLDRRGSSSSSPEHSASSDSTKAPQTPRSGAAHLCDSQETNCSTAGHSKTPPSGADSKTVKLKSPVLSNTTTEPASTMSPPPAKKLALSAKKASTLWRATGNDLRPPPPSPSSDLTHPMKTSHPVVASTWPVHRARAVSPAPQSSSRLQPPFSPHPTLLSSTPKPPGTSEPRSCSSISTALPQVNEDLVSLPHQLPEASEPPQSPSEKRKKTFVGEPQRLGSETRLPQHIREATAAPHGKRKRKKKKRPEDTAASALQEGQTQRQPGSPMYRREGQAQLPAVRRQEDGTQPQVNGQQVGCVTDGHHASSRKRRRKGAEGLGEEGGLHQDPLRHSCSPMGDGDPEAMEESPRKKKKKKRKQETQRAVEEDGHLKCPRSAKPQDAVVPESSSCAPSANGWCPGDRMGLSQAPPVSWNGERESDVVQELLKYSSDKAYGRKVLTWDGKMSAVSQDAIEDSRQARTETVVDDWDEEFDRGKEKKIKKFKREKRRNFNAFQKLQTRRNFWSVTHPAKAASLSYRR
Procedure, shortened: as §1

USP38 = molecular target: T2, USP38 (UniProt Q8NB14)
T2 sequence (whole entry): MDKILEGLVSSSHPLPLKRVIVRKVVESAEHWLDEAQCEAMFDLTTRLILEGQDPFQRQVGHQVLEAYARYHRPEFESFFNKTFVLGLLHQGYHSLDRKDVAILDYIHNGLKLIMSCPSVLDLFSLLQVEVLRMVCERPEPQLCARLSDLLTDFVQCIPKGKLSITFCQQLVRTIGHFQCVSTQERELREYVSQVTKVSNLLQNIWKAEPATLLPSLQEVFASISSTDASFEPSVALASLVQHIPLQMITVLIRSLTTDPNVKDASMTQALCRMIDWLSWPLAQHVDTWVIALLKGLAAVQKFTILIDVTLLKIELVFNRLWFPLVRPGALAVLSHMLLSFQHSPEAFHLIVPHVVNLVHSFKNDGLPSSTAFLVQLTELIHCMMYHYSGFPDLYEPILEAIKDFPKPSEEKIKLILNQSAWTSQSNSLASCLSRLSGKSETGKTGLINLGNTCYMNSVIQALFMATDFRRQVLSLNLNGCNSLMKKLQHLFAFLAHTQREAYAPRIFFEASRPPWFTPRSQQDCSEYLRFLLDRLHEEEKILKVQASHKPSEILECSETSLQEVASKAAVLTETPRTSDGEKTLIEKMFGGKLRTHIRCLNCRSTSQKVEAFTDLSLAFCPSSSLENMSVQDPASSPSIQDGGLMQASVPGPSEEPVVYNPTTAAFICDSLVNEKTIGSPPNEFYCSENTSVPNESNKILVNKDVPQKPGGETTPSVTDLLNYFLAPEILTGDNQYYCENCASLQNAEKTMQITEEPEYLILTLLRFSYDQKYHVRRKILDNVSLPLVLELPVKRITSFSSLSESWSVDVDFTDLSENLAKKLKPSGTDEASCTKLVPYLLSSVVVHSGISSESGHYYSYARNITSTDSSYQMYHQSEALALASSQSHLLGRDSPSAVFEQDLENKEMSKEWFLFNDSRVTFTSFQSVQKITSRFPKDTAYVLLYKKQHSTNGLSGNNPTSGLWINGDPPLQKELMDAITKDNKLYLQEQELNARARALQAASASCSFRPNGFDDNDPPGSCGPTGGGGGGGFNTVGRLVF
Procedure, shortened: as §1

USP39 = molecular target: T3, USP39 (UniProt Q53GS9)
T3 sequence (whole entry): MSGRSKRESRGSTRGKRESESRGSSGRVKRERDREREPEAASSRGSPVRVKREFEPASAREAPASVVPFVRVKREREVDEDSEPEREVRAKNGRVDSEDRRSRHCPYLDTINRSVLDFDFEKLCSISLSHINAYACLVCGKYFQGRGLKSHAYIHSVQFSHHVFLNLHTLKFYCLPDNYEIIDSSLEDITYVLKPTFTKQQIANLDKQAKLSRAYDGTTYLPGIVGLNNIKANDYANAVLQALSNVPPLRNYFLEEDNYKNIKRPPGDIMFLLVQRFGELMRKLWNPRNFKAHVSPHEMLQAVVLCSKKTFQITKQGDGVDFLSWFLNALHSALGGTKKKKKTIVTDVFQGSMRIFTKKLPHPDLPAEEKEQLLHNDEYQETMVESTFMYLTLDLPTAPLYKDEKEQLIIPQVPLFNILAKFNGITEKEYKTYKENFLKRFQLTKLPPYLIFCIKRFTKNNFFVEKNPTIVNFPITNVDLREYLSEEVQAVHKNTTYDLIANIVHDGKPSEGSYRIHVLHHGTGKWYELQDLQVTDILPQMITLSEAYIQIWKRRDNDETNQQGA
Procedure, shortened: as §1

USP4 = molecular target: T4, USP4 (UniProt Q13107)
T4 sequence (whole entry): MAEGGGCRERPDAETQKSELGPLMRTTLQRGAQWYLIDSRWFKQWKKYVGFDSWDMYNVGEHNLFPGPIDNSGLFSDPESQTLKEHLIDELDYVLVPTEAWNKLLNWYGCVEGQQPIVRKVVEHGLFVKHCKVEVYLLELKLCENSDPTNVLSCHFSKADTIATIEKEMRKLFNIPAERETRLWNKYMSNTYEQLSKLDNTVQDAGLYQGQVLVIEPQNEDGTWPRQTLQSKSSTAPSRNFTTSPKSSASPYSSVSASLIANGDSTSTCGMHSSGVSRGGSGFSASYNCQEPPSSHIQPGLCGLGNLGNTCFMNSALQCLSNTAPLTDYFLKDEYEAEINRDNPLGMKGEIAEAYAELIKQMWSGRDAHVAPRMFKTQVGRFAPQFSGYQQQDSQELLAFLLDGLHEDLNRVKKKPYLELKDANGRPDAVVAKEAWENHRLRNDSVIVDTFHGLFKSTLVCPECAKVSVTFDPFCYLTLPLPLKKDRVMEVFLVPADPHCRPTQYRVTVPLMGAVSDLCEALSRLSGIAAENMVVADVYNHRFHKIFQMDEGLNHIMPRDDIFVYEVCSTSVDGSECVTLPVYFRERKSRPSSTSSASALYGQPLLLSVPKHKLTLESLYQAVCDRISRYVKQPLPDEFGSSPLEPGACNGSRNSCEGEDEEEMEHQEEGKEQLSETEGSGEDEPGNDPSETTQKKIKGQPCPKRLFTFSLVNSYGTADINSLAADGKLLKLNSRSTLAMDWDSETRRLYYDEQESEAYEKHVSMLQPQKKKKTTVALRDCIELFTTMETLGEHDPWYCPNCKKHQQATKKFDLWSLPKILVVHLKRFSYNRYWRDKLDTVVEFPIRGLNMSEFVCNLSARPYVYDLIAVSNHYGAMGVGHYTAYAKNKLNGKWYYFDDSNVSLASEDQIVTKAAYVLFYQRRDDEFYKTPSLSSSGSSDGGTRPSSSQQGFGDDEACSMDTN
Procedure, shortened: as §1

Measured: log2 ratio of Biotin-Ahx-Ub-VS probe labelling

Sequence of USP34 (Q70CQ2 whole entry, the tested form may be a part): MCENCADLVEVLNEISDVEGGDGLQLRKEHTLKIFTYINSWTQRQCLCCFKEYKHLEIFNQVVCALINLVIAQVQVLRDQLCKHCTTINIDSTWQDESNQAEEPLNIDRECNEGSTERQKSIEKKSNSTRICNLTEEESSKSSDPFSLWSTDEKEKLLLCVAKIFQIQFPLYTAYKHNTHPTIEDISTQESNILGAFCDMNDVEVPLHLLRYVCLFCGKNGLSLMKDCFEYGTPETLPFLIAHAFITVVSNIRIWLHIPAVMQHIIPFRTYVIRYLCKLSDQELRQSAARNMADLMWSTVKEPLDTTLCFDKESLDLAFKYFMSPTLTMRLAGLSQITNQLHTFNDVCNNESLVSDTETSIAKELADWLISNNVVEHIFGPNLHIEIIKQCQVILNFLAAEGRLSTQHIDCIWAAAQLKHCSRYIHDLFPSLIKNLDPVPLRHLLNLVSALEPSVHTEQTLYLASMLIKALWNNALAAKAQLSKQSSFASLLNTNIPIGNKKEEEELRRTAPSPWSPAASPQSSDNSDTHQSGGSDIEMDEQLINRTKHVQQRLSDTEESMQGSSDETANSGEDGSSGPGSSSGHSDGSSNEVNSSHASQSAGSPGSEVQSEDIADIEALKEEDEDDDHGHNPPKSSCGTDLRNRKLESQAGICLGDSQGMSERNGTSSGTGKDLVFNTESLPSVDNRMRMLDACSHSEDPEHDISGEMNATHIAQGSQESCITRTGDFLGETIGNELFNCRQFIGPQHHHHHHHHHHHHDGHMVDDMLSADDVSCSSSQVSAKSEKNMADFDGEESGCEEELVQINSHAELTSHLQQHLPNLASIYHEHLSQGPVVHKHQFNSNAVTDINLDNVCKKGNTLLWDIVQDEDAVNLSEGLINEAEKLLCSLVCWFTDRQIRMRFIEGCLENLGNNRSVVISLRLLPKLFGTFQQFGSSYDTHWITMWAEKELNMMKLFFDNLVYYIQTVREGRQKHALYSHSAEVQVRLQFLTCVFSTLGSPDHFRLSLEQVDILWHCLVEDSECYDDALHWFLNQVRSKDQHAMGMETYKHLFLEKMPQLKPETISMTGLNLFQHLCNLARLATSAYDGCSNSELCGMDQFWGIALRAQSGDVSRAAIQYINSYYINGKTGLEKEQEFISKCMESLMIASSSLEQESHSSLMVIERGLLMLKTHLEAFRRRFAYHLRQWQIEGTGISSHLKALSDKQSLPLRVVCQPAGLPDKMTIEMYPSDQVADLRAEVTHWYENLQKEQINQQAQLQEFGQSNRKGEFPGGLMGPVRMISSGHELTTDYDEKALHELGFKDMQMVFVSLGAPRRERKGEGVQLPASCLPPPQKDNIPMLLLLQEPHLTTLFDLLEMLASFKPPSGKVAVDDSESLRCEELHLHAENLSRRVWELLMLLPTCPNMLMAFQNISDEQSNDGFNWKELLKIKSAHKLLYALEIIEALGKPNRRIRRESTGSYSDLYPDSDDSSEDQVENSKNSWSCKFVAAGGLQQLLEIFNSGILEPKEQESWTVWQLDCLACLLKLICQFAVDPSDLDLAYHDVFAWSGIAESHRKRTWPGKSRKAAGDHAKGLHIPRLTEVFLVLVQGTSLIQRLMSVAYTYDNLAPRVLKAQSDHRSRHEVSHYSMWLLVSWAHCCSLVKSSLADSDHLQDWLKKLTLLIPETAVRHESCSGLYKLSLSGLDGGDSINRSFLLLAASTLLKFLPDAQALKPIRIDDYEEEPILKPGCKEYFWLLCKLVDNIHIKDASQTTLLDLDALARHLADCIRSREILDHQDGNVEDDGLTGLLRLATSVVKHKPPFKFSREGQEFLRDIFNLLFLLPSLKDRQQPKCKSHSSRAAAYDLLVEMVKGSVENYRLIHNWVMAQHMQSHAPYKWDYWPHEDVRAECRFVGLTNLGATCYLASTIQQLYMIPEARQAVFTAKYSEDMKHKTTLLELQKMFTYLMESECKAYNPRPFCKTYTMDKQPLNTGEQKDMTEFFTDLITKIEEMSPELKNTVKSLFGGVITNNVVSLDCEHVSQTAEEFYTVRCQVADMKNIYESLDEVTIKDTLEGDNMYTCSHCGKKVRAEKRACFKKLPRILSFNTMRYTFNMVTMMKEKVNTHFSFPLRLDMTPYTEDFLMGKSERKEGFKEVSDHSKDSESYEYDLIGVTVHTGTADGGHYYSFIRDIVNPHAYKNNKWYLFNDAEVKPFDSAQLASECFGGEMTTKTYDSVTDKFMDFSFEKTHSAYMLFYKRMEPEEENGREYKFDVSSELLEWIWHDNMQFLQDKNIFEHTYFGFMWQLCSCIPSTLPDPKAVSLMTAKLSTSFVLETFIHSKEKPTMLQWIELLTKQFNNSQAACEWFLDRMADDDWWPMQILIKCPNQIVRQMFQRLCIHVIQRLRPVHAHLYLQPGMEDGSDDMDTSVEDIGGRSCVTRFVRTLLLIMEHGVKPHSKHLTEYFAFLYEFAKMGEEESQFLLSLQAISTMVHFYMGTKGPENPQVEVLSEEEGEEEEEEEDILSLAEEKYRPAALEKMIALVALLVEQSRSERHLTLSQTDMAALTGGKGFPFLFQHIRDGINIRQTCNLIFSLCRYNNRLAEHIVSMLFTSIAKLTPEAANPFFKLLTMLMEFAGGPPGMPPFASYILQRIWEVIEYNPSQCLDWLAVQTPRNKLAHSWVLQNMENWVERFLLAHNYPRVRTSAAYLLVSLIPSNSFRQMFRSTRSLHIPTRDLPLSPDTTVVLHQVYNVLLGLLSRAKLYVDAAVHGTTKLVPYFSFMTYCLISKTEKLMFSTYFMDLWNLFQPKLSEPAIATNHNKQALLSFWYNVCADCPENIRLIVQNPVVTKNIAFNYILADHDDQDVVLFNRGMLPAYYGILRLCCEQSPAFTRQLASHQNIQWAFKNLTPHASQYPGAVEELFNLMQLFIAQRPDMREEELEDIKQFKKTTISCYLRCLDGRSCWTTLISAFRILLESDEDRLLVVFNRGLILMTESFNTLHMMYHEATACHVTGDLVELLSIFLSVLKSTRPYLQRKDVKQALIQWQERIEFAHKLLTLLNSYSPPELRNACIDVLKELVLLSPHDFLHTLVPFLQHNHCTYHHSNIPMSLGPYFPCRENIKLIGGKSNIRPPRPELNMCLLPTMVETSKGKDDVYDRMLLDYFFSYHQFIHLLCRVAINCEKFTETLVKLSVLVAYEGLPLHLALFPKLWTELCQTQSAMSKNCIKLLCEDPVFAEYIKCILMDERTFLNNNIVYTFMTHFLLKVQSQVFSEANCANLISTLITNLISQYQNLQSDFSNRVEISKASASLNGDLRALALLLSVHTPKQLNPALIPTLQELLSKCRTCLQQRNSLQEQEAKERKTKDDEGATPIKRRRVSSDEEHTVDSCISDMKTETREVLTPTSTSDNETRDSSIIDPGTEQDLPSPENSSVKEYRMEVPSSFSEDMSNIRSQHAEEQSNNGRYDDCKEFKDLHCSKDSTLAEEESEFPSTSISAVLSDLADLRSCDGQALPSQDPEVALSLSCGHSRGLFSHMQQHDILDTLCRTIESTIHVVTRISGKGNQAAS

Cn1cc(CN(Cc2ccc(Cl)cc2)C(=O)CCl)cn1
inactive: USP34 -0.228 | USP36 0.253 | USP38 -0.245 | USP39 -0.193 | USP4 -0.316
